Key:
Settings in all cases: treatment time: 24 h
A549-ACTB-RAB5A = assay: phenotypically active (imaging signature differs from DMSO and reproducible) at any of 0.3-9 uM (binary (1 = active, 0 = inactive)); higher = active
Summary of the method: (§1)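 Cells from fifteen gene-edited reporter lines (A549, HepG2 and WPMY1) were treated for 24 h at 0.3, 1, 3 or 9 µM and imaged live, four wells per condition. Features were normalised per well to solvent control wells. A condition deviated if ≥3 of 4 wells passed the 95th percentile of control Euclidean distances and was reproducible if its median replicate Pearson correlation beat the 95th percentile of non-replicates; phenotypic activity needed both.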

A549-CANX-COX4 = assay: as above
Summary of the method: as §1

A549-GM130-SQSTM1 = assay: as above
Summary of the method: as §1

A549-TP53BP1-CLTA = assay: as above
Summary of the method: as §1

A549-TUBA1B-RELA = assay: as above
Summary of the method: as §1

HepG2-ACTB-RAB5A = assay: as above
Summary of the method: as §1

HepG2-CANX-COX4 = assay: as above
Summary of the method: as §1

HepG2-GM130-SQSTM1 [1] = assay: as above
Summary of the method: as §1

HepG2-TP53BP1-CLTA = assay: as above
Summary of the method: as §1

HepG2-TUBA1B-RELA [2] = assay: as above
Summary of the method: as §1

WPMY1-ACTB-RAB5A = assay: as above
Summary of the method: as §1

WPMY1-CANX-COX4 = assay: as above
Summary of the method: as §1

WPMY1-GM130-SQSTM1 [3] = assay: as above
Summary of the method: as §1

WPMY1-TP53BP1-CLTA = assay: as above
Summary of the method: as §1

WPMY1-TUBA1B-RELA = assay: as above
Summary of the method: as §1

HepG2-GM130-SQSTM1 [4] = assay: lowest phenotypically active concentration; higher = less potent
Summary of the method: as §1

WPMY1-GM130-SQSTM1 [5] = assay: as above
Summary of the method: as §1

HepG2-TUBA1B-RELA [6] = assay: as above
Summary of the method: as §1

Cc1ccc(C(=O)Oc2ccc(C(O)CNC(C)(C)C)cc2OC(=O)c2ccc(C)cc2)cc1 (stereo unspecified) [bitolterol]
active: phenotypically active (WPMY1-CANX-COX4) 1
inactive: phenotypically active (A549-ACTB-RAB5A) 0 | phenotypically active (A549-CANX-COX4) 0 | phenotypically active (A549-GM130-SQSTM1) 0 | phenotypically active (A549-TP53BP1-CLTA) 0 | phenotypically active (A549-TUBA1B-RELA) 0 | phenotypically active (HepG2-ACTB-RAB5A) 0 | phenotypically active (HepG2-CANX-COX4) 0 | phenotypically active (HepG2-GM130-SQSTM1 [1]) 0 | phenotypically active (HepG2-TP53BP1-CLTA) 0 | phenotypically active (HepG2-TUBA1B-RELA [2]) 0 | phenotypically active (WPMY1-ACTB-RAB5A) 0 | phenotypically active (WPMY1-GM130-SQSTM1 [3]) 0 | phenotypically active (WPMY1-TP53BP1-CLTA) 0 | phenotypically active (WPMY1-TUBA1B-RELA) 0

O=[N+]([O-])c1cc(Cl)ccc1S(=O)(=O)c1ccccc1
9 µM: lowest phenotypically active concentration (WPMY1-GM130-SQSTM1 [5])
inactive: phenotypically active (A549-ACTB-RAB5A) 0 | phenotypically active (A549-CANX-COX4) 0 | phenotypically active (A549-GM130-SQSTM1) 0 | phenotypically active (A549-TP53BP1-CLTA) 0 | phenotypically active (A549-TUBA1B-RELA) 0 | phenotypically active (HepG2-ACTB-RAB5A) 0 | phenotypically active (HepG2-CANX-COX4) 0 | phenotypically active (HepG2-TP53BP1-CLTA) 0 | phenotypically active (HepG2-TUBA1B-RELA [2]) 0 | phenotypically active (WPMY1-ACTB-RAB5A) 0 | phenotypically active (WPMY1-CANX-COX4) 0 | phenotypically active (WPMY1-TP53BP1-CLTA) 0 | phenotypically active (WPMY1-TUBA1B-RELA) 0
active: phenotypically active (HepG2-GM130-SQSTM1 [1]) 1 | phenotypically active (WPMY1-GM130-SQSTM1 [3]) 1
3 µM: lowest phenotypically active concentration (HepG2-GM130-SQSTM1 [4])

c1ccc(-c2cnn3cc(-c4ccc(OCCN5CCOCC5)cc4)cnc23)cc1
inactive: phenotypically active (A549-ACTB-RAB5A) 0 | phenotypically active (A549-CANX-COX4) 0 | phenotypically active (A549-GM130-SQSTM1) 0 | phenotypically active (A549-TP53BP1-CLTA) 0 | phenotypically active (A549-TUBA1B-RELA) 0 | phenotypically active (HepG2-ACTB-RAB5A) 0 | phenotypically active (HepG2-CANX-COX4) 0 | phenotypically active (HepG2-GM130-SQSTM1 [1]) 0 | phenotypically active (HepG2-TP53BP1-CLTA) 0 | phenotypically active (WPMY1-ACTB-RAB5A) 0 | phenotypically active (WPMY1-CANX-COX4) 0 | phenotypically active (WPMY1-GM130-SQSTM1 [3]) 0 | phenotypically active (WPMY1-TP53BP1-CLTA) 0 | phenotypically active (WPMY1-TUBA1B-RELA) 0
active: phenotypically active (HepG2-TUBA1B-RELA [2]) 1
3 µM: lowest phenotypically active concentration (HepG2-TUBA1B-RELA [6])

Fc1ccc(Cl)cc1-c1nc(Nc2ccncc2)c2nccnc2n1
active: phenotypically active (WPMY1-TP53BP1-CLTA) 1
inactive: phenotypically active (A549-ACTB-RAB5A) 0 | phenotypically active (A549-CANX-COX4) 0 | phenotypically active (A549-GM130-SQSTM1) 0 | phenotypically active (A549-TP53BP1-CLTA) 0 | phenotypically active (A549-TUBA1B-RELA) 0 | phenotypically active (HepG2-ACTB-RAB5A) 0 | phenotypically active (HepG2-CANX-COX4) 0 | phenotypically active (HepG2-GM130-SQSTM1 [1]) 0 | phenotypically active (HepG2-TP53BP1-CLTA) 0 | phenotypically active (HepG2-TUBA1B-RELA [2]) 0 | phenotypically active (WPMY1-ACTB-RAB5A) 0 | phenotypically active (WPMY1-CANX-COX4) 0 | phenotypically active (WPMY1-GM130-SQSTM1 [3]) 0 | phenotypically active (WPMY1-TUBA1B-RELA) 0

CCC1(c2ccccc2)NC(=O)N(C)C1=O (stereo unspecified) [Mephenytoin]
inactive: phenotypically active (A549-CANX-COX4) 0 | phenotypically active (A549-TP53BP1-CLTA) 0 | phenotypically active (HepG2-ACTB-RAB5A) 0 | phenotypically active (HepG2-CANX-COX4) 0 | phenotypically active (HepG2-GM130-SQSTM1 [1]) 0 | phenotypically active (HepG2-TP53BP1-CLTA) 0 | phenotypically active (HepG2-TUBA1B-RELA [2]) 0 | phenotypically active (WPMY1-ACTB-RAB5A) 0 | phenotypically active (WPMY1-CANX-COX4) 0 | phenotypically active (WPMY1-GM130-SQSTM1 [3]) 0 | phenotypically active (WPMY1-TP53BP1-CLTA) 0 | phenotypically active (WPMY1-TUBA1B-RELA) 0

O=C1C=C(O)C(=O)c2ccccc21 [2-Hydroxy-[1,4]naphthoquinone]
≤ 0.3 µM: lowest phenotypically active concentration (WPMY1-GM130-SQSTM1 [5])
active: phenotypically active (WPMY1-GM130-SQSTM1 [3]) 1
inactive: phenotypically active (A549-ACTB-RAB5A) 0 | phenotypically active (A549-CANX-COX4) 0 | phenotypically active (A549-GM130-SQSTM1) 0 | phenotypically active (A549-TP53BP1-CLTA) 0 | phenotypically active (A549-TUBA1B-RELA) 0 | phenotypically active (HepG2-ACTB-RAB5A) 0 | phenotypically active (HepG2-CANX-COX4) 0 | phenotypically active (HepG2-GM130-SQSTM1 [1]) 0 | phenotypically active (HepG2-TP53BP1-CLTA) 0 | phenotypically active (HepG2-TUBA1B-RELA [2]) 0 | phenotypically active (WPMY1-ACTB-RAB5A) 0 | phenotypically active (WPMY1-CANX-COX4) 0 | phenotypically active (WPMY1-TP53BP1-CLTA) 0 | phenotypically active (WPMY1-TUBA1B-RELA) 0

Reference: the supplement of paper PMC7411054
